Measured values as given in ChEMBL document CHEMBL1157539, “Thousands of chemical starting points for antimalarial lead identification” (Nature, 2010).
“And” between values parts separate entries of the source, which are not always exact repeats. Equal values may be shown once.

Key:
Type in all cases: functional
Plasmodium falciparum [1] = assay: GSK_TCMDC: Inhibition of Plasmodium falciparum 3D7 in whole red blood cells, using parasite LDH activity as an index of growth. Test compounds present at 2uM
Plasmodium falciparum [2] = assay: GSK_TCMDC: Inhibition of Plasmodium falciparum Dd2 in whole red blood cells, using parasite LDH activity as an index of growth. Test compounds present at 2uM
HepG2 = assay: GSK_TCMDC: Percent inhibition of human HepG2 cell line. Test compounds present at 10uM.

SMILES	Inhibition (Plasmodium falciparum [1]) [%]	Inhibition (Plasmodium falciparum [2])	Inhibition (HepG2)
O=C1Nc2cccc3c2C1(CCCCCN1CC=C(c2c[nH]c4ccccc24)CC1)CCC3 (stereo not drawn)	94	89%	2%
CC(C)CNCc1ccc(-c2cccc(CN(C(=O)NC3CCCCC3)C3CCN(Cc4ccccc4)CC3)c2)cc1.O=C(O)C(F)(F)F	98	88%	20%
COC(=O)c1ccc(CC(C)NCC(O)c2ccccc2Cl)cc1 (stereo not drawn)	94	55%	1%
COC(=O)c1ccc(CC(C)NCC(O)c2cccc(C(F)(F)F)c2)cc1C (stereo not drawn)	93	74%	6%
CNC(=O)c1ccc2[nH]cc(C3CCN(CC4CCC(NC(=O)/C=C/c5ccc(Cl)c(Cl)c5)CC4)CC3)c2c1 (stereo not drawn)	100	90%	0%
O=C(/C=C/c1ccc(Cl)c(Cl)c1)N1CCC(CN2CCC(c3c(Br)[nH]c4ccccc34)CC2)CC1	100	99%	41%
CCCCCCCN1C2CCC1CC(CCOc1ccnc3ccc(OC)cc13)C2 (stereo not drawn)	98	88%	23%
CC(=O)Nc1ccc(CN2CCC(N(C)c3cc(NC(=O)c4cccs4)ccn3)CC2)cc1.O=C(O)C(F)(F)F	100	43%	0%
O=C(/C=C/c1c(Cl)cccc1Cl)NC1CCC(CN2C3CCC2CC(c2c[nH]c4ccccc24)C3)CC1 (stereo not drawn)	95	18%	40%
CC[C@H]1CN2CC[C@H]1C[C@H]2[C@H](O)c1cc(-c2ccc(Cl)c(Cl)c2)nc2ccc(OC)cc12.Cl	98	99%	17%
N#Cc1ccc(N(CC(=O)NCCc2ccc(F)cc2)CC2CC2)c2ccccc12.O=C(O)C(F)(F)F	91	23%	28%
O=C(NC1CCC(CN2CCC(c3c[nH]c4ccccc34)CC2)CC1)c1[nH]c(=O)[nH]c(=O)c1F (stereo not drawn)	99	59%	5%
O=C(/C=C/c1ccc(Cl)c(Cl)c1)N1CCC(CN2CCC(c3c[nH]c4cc(C(F)(F)F)ccc34)CC2)CC1	99	38%	6%
O=C(/C=C/c1ccc(Cl)c(Cl)c1)NC1CCC(N2CCC(c3c[nH]c4ccccc34)CC2)CC1 (stereo not drawn)	100	69%	41%
CC(=O)N(Cc1ccccc1-c1cccc(CNCc2ccc3c(c2)OCO3)c1)C1CCN(Cc2ccccc2)CC1.O=C(O)C(F)(F)F	85	44%	17%
Oc1ccccc1CNCC(O)c1cc(C(F)(F)F)cc(C(F)(F)F)c1 (stereo not drawn)	99	100%	15%
O=C(/C=C/c1ccc(Cl)c(Cl)c1)NC1CCC(CN2CCC(c3c[nH]c4ccc(O)cc34)CC2)CC1 (stereo not drawn)	100	100% and 99%	35% and 38%
CC[C@H]1CN2CC[C@H]1C[C@H]2[C@H](O)c1cc(-c2ccc(F)cc2)nc2ccc(OC)cc12.Cl	99	98%	34%
O=C(/C=C/c1ccc(Cl)c(Cl)c1)N1CCC(CN2CCC(c3c[nH]c4cc5c(cc34)OCO5)CC2)CC1	100	75%	41%
O=C(Cc1cc(=O)oc2cc(O)ccc12)N1CCC(CN2CCC(c3c[nH]c4ccccc34)CC2)CC1	94	0%	1%
Cc1[nH]c2ccc(NS(C)(=O)=O)cc2c1C1CCN(CC2CCN(C(=O)/C=C/c3ccc(Cl)c(Cl)c3)CC2)CC1	99	83%	15%
CO[C@@H]1C[C@@H](C(=O)Nc2ccccc2)N(c2ccc(C#N)c3ccccc23)C1	98	100%	7%
O=C(O)C(F)(F)F.OC1(CNCc2ccccc2)CCN(CCc2c[nH]c3ccc(F)cc23)CC1	100	4%	39%
CCC(C)CN1CCC(N(C)c2cc(NC(=O)c3cccc(C)c3)ccn2)CC1.O=C(O)C(F)(F)F (stereo not drawn)	93	14%	1%
Cc1[nH]c2cc(Cl)ccc2c1C1=CCN(CCN2CCOc3c(Br)cccc3C2=O)CC1.Cl	90	58%	1%
O=C1c2ccccc2CCC1CCN1CC=C(c2c[nH]c3ccccc23)CC1 (stereo not drawn)	89	83%	5%
